Screening data (PubChem BioAssay)
Hits are enriched below; roughly 2.2% of the tested compounds scored in any of these assays.
BaF3 tox: parental Ba/F3 viability inhibition as JAK2V617F counter-screen. CellTiter-Glo ATP luminescence. inhibition, % at 5.6 µM. 220,000 compounds, 1.1% hits. AID 1486;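 active = inhibition above a per-campaign cutoff, the mean inhibition of all tested compounds plus 3 SD, cut at about 27% in these data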
APP transl inh: APP translation inhibition | SH-SY5Y APP 5'UTR-luciferase reporter, luminescence | inhibition, % at 2 µM | 190,000 compounds, 0.82% hits;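 active = inhibition above a set limit, derived from the sample mean plus 3 SD, cut at about 45% in these data; inconclusive = one replicate passes the limit while the other fails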
aSyn 5UTR inh: 5' untranslated region of α-synuclein, MLPCN primary screen | alpha-synuclein 5'UTR reporter, inhibitor activity | inhibition, % (tested at 7.5 µM) | 300,000 compounds, 0.82% hits | AID 1813; in the data active = inhibition above about 60%; inconclusive = no clear call, values can overlap the other calls;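 note: H4 neuroglioblastoma cells stably carrying SNCA 5'UTR luciferase fusion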
IEC-6 cytotox: counter-screen for KLF5 inhibitors: cytotoxicity in IEC-6 cells. IEC-6 cytotoxicity, luminescence viability. inhibition, % at 5 µM. 290,000 compounds, 0.78% hits. AID 1825; in the data active = inhibition above about 22%
Ba/F3 V617F tox: reduce viability of Ba/F3 cells dependent on JAK2V617F; Ba/F3 EpoR-JAK2V617F viability, ATP luminescence; inhibition, % at 5.6 µM; 220,000 compounds, 1.1% hits;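 active = inhibition above the campaign mean plus 3 SD over all tested compounds, cut at about 24% in these data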;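 note: cytokine-independent growth of Ba/F3 cells driven by EpoR plus mutant JAK2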
KLF5 inhibitor: inhibitors of KLF5 expression; DLD-1 KLF5 promoter-luciferase reporter, luminescence; inhibition, % at 5 µM; 290,000 compounds, 0.23% hits; AID 1700;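 active = inhibition above a per-plate limit of that plate's mean compound inhibition plus 3 SD, cut at about 60% in these data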;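 note: higher means less KLF5 promoter-driven luciferase light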
Numbers stand for hits; n = inactive; u = inconclusive; x = no result given.

SMILES | BaF3 tox | APP transl inh | aSyn 5UTR inh | IEC-6 cytotox | Ba/F3 V617F tox | KLF5 inhibitor
CCOC(=O)c1c(S(=O)(=O)N2CCCCC2C)c(C)n(C)c1C (configuration not stated) | x | x | n | n | x | n
CCCCCn1c(N)c(C#N)c2nc3ccccc3nc21 | n | n | n | n | n | n
O=C(Cc1ccc(Cl)cc1)Nc1ccc(-c2cc3ccccc3oc2=O)c(Cl)c1 | 65 | 86 | 96 | 48 | 56 | n
COc1ccc(-c2nnc(NC(=O)c3ccc(S(=O)(=O)N4CCc5ccccc5C4)cc3)o2)cc1 | n | n | 73 | n | n | n
Cc1ccc(NC(=O)CCC(=O)NNC(=S)Nc2ccccc2)c(C)c1 | n | n | n | n | n | n
Cc1cc(NC(=O)c2cccc(S(=O)(=O)N3c4ccccc4CC3C)c2)no1 (configuration not stated) | n | x | n | n | n | n
O=C(N/N=C/c1ccccc1)c1[nH]c2ccc(Br)cc2c1-c1ccccc1 | n | 88 | n | n | n | n
COc1ccc(S(=O)(=O)Nc2cc(Sc3ncn[nH]3)c(O)c3ccccc23)cc1 | 87 | n | x | n | 90 | 89
CC1CCN(c2nc3ccc(C(=O)O)cc3s2)CC1 | n | 46 | 106 | n | n | n
O=c1cc(CSc2nnc(-c3cccs3)n2Cc2ccccc2)nc2sc3ccccc3n12 | 55 | n | n | n | 43 | n
Nc1cc[n+](CC(=O)c2ccc3c(c2)OCCO3)cc1 | 71.1 | n | n | n | 90.0 | n
O=C(COC(=O)c1c(F)cccc1F)Nc1ccccc1OC(F)F | x | x | n | n | x | n
c1ccc(-n2ncc3c(N4CCCCC4)ncnc32)cc1 | n | n | 94 | n | n | n
N/C(=N\OC(=O)COc1ccc(Cl)cc1Cl)c1ccncc1 | n | n | x | n | n | n
CCc1nnc(N/N=C/c2c(C)[nH]c3ccccc23)n1N | n | n | x | 102 | n | n
COc1ccc(NC(C)=O)c(C)c1 | n | n | n | n | n | n
Brc1ccc2[nH]c3c(N4CCc5ccccc5C4)ncnc3c2c1 | n | n | n | n | n | n
CC1(C)OC(=CC=Nc2ccc(Cl)cc2)OC1(C)C | n | x | 102.9 | n | n | n
O=C(CSc1ncn[nH]1)Nc1ccccc1Sc1ccccc1 | n | n | n | n | n | n
Cc1onc(-c2ccccc2Cl)c1C(=O)N1CCN(C=O)CC1 | x | x | n | n | x | n
COc1ccccc1-n1c(-c2ccccc2)c[nH]c1=S | n | n | n | n | n | n
COc1ccc2c(CC(=O)Nc3ccccc3N3CCOCC3)coc2c1 | n | x | n | n | n | n
O=C(Nc1cccnc1)c1ccc(-c2ccccc2)cc1 | n | n | n | n | n | n
COc1ccc(C(=O)C[n+]2ccc(N(C)C)cc2)cc1 | 59 | x | n | n | 67 | n
CCn1c(C)c2c(C)nnc(C)c2c1C | n | n | n | n | n | n
SMILES | BaF3 tox | APP transl inh | aSyn 5UTR inh | IEC-6 cytotox | Ba/F3 V617F tox | KLF5 inhibitor
c1ccc2c(c1)CC(N1CCCCC1)c1ccccc1S2 (configuration not stated) | x | x | 90 | x | x | x
COc1ccc(/C=C/C(=O)c2ccc(NC3=NCCCS3)cc2)cc1OC | n | n | n | n | n | n
O=C(NNC(=O)c1ccccc1C(F)(F)F)c1csc(N2CCOCC2)n1 | x | x | n | n | x | n
O=C(O)c1ccc(COc2ccccc2Cl)cc1 | n | n | n | n | n | n
Cc1cc(NO)c(C(C)C)cc1N=O | 45 | n | n | n | 51 | n
COc1cc(CSc2nnnn2-c2ccc(C)cc2)cc(OC)c1OC | 53 | n | n | n | 35 | n
CCCn1c(=O)c2ccccc2n2c(SCC(=O)N3CCc4ccccc4C3)nnc12 | n | 61 | n | n | n | n
Cc1nc(SC(C)C(=O)NC2CCCCC2C)c2c(C)c(C)sc2n1 (configuration not stated) | x | x | n | n | x | n
CN(C)CCCNc1c2ccccc2nc2ccccc12 | x | x | 71 | n | x | n
C/C(CC(=O)Nc1ccccc1C#N)=N\NC(=O)c1ccncc1 | x | x | n | n | x | n
O=C1CCC(=O)N1c1ccc(-c2nc3ccccc3s2)cc1 | 89 | n | n | n | n | n
Cn1c(N2CCOCC2)c(/C=N/OC(=O)c2ccc(F)cc2)c2ccccc21 | n | n | 73 | n | n | n
CN(C)CCCNc1nc(-c2ccccc2)nc2ccccc12 | n | x | n | n | n | n
Cc1ccc(C(=O)Nc2ccc3c(c2)OCCO3)cc1 | x | x | 89.0 | n | x | n
CC(NC(=O)CCc1nnc(-c2ccc(-c3ccccc3)cc2)o1)c1nccs1 (configuration not stated) | n | n | 89 | n | n | n
O=c1c(Cc2ccc(F)cc2)c(O)ccn1Cc1cccc(Cl)c1 | n | n | n | n | n | n
CN(c1ccccc1)S(=O)(=O)c1ccc(C(=O)Nc2nnc(C3CC3)o2)cc1 | n | n | n | n | n | n
O=[N+]([O-])c1ccc(C[n+]2cc(-c3ccccc3)n3c2CCCCC3)cc1 | n | n | n | n | n | n
O=C1CN(C(=O)Cn2ncc(Cl)c(Cl)c2=O)c2ccccc2N1 | n | 90 | n | n | n | n
CN(C)c1cc[n+](CC(=O)c2ccc(-c3ccccc3)cc2)cc1 | 68 | n | n | n | 99 | n
CCCCN(C)S(=O)(=O)c1ccc(C(=O)Nc2nnc(-c3cccs3)o2)cc1 | n | n | 81 | n | n | n
CN1/C(=C\C(=O)COC(=O)CN2C(=O)C3CC=CCC3C2=O)C(C)(C)c2ccccc21 (configuration not stated) | n | n | n | n | n | n
CCCSc1ccc2nc(-c3ccccc3)cn2c1 | n | n | 111 | n | n | n
CCN(CC)C(=S)Nc1ccc(Cl)c(Cl)c1 | 32 | n | n | n | n | n
CCc1c(C)sc(NC(=S)N2CC(C)OC(C)C2)c1C(=O)OC (configuration not stated) | n | n | x | n | n | n
SMILES | BaF3 tox | APP transl inh | aSyn 5UTR inh | IEC-6 cytotox | Ba/F3 V617F tox | KLF5 inhibitor
CCN(Cc1ccccc1)S(=O)(=O)c1ccc(C(=O)Nc2nnc(-c3ccccc3OC)o2)cc1 | n | n | 67 | n | n | n
COc1ccc(/C=C/c2cc(C(=O)O)c3ccccc3n2)cc1 | n | x | 81 | n | n | n
O=C(c1ccc(N2CCOCC2)c([N+](=O)[O-])c1)N1CCN(Cc2ccccc2)CC1 | x | x | n | n | x | n
CCOc1cc(/C=C(/C#N)C(=O)Nc2ccc(O)cc2)cc(Br)c1O | n | n | 84 | n | n | n
Cc1c(NC(N)=O)c(=O)n(-c2ccccc2)n1C | 80 | n | n | n | n | n
CC(C)(C)c1ccc(CN2C3=NCCCN3c3ccccc32)cc1 | 46 | n | n | n | 46 | n
